Only some compounds are listed: those with a hit (about 3.1% of all), similar ones and a draw of the others.
INS-1E GSIS act – GLuc luminescence reporter in INS-1E cells, primary screen for activators of glucose-dependent secretion of insulin; activation, % at 16.6 µM; hit rate 0.61% among 370,000; INS-1E GLuc reporter insulin secretion, 2-3 h; AID 743287;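 active = lowest replicate activation of at least 40%, so every replicate reaches that level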;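 note: 0% = median of neutral control wells and 100% = median of IBMX positive control wells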
EWS-Fli block – EWS/Fli transcriptional activity inhibition; hit rate 0.67% among 350,000; inhibition, % at 12.6 µM; A673 NR0B1-luciferase reporter, viability-normalised;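 active = mean inhibition of at least 50% after viability correction, with every replicate also passing that limit; inconclusive = mean reaches 50% but only one of two replicates passes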;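 note: firefly luciferase signal divided by Alamar Blue viability fluorescence both relative to DMSO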
PAX8 reporter – PAX8 transcriptional activity inhibition | RMG-I TPO-luciferase reporter, SteadyGlo, 24 h | inhibition, % at 12.6 µM | hit rate 1.2% among 360,000;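 active = mean replicate inhibition at least 60% with every replicate also reaching 60%; inconclusive = only one of the two criteria is met; inactive = mean below 60% and not all replicates reaching 60%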;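 note: luciferase light reporting Pax8 driven TPO promoter activity; plate controls were median of neutral control wells for no effect and mitoxantrone controls for full effect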
miR-122 sensor – miR-122 inhibition in Huh7 cells. Huh7 miR-122 Renilla luciferase sensor, 48 h; neutral wells = 0, positive control = 100. hit rate 0.3% among 340,000. activation (reporter increase), % at 12.5 µM;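 active = mean replicate activation score at least 90 and every replicate individually at or above 90; inconclusive = only one of the two criteria met; inactive = neither criterion met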;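 note: higher luciferase means less miR-122 activity so hits act as miR-122 inhibitors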
HIV Env fusion – inhibitors of HIV Env-mediated cell fusion; HeLa-JRFL Env/CEM21 cell fusion, luciferase; inhibition, % at 12.3 µM; hit rate 1.1% among 360,000;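 active = mean replicate inhibition score of at least 50 and every replicate individually at or above 50; inconclusive = only one of the two criteria met; inactive = mean below 50 and not all replicates reaching 50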;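 note: 0% = plate neutral controls and 100% = maraviroc near 300 nM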
Statin myotox sup – suppressors of simvastatin-induced myotoxicity in C2C12 myotubes | ATP luminescence, 48 h; scaled: DMSO 0, geranylgeraniol control 100 | rescue of ATP level, % at 7.49 µM | hit rate 0.78% among 330,000;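 active = mean ATP rescue above about 67%, or every replicate alone reaching that limit, limit read from the data, passing the limit was not always enough; inconclusive = no clear call, values can overlap the other calls; inactive = mean under the limit and some replicate under it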;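 note: myotubes were challenged with 10 µM simvastatin during compound exposure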
An asterisk follows results filed as active; [ ] = dose if it differs, or a comment.

Cc1ccc(-c2ccc3c(c2)O[C@H](CN(C)Cc2ccccn2)[C@@H](C)CN([C@@H](C)CO)S3(=O)=O)cc1 was read as INS-1E GSIS act -20, EWS-Fli block 58*, miR-122 sensor 34[16.7 µM], HIV Env fusion 24[16.7 µM] and Statin myotox sup -62.
For O=C(N/N=C(\c1ccccc1)c1cccnc1)c1cccc(F)c1 the results were INS-1E GSIS act 11, PAX8 reporter 73*, miR-122 sensor 11, HIV Env fusion 20 and Statin myotox sup 22.
`Cc1noc(C)c1S(=O)(=O)Nc1ccc2c(c1)C(=O)N([C@H](C)CO)C[C@H](C)[C@H](CN(C)C(=O)CCC(F)(F)F)OCCCC[C@@H](C)O2` gave INS-1E GSIS act 11, EWS-Fli block 8, PAX8 reporter 3, miR-122 sensor 5[16.7 µM] and HIV Env fusion 6[16.7 µM].
O=C(OCCOc1cccc(Cl)c1)c1cc(S(=O)(=O)N2CCCCC2)ccc1N1CCOCC1 was read as INS-1E GSIS act 38, EWS-Fli block 38, PAX8 reporter 55 and HIV Env fusion 75*.
`CS(=O)(=O)Nc1ccc2c(c1)[C@@H]1C[C@@H](CC(=O)NCC(F)(F)F)O[C@@H](CO)[C@@H]1O2` gave INS-1E GSIS act 1, EWS-Fli block 2, PAX8 reporter -1, miR-122 sensor 4[16.7 µM], HIV Env fusion -6[16.7 µM] and Statin myotox sup 2.
Screening C[C@@H]1CN([C@@H](C)CO)S(=O)(=O)c2ccc(-c3cccnc3)cc2O[C@@H]1CN(C)C returned INS-1E GSIS act 22, EWS-Fli block -13, miR-122 sensor 4[16.7 µM], HIV Env fusion 8[16.7 µM] and Statin myotox sup -7.
CNC[C@H]1Oc2ccc(NS(=O)(=O)c3cccs3)cc2C(=O)N([C@@H](C)CO)C[C@@H]1C was read as INS-1E GSIS act 5, EWS-Fli block -3, miR-122 sensor 16[16.7 µM] and Statin myotox sup -23.
`O=C(O)C1(P(=O)(c2ccccc2)c2ccccc2)CCCC1` gave EWS-Fli block 3, PAX8 reporter -10, miR-122 sensor 6, HIV Env fusion -25 and Statin myotox sup 3.
For C=C(CC)C(=O)c1ccc(OCC(=O)O)c(Cl)c1Cl the results were EWS-Fli block 10, PAX8 reporter 81*, miR-122 sensor 4, HIV Env fusion -364 and Statin myotox sup 3.
For C[C@H](O)C#Cc1cnc2c(c1)C(=O)N([C@H](C)CO)C[C@@H](C)[C@@H](CN(C)Cc1cccc(F)c1)O2 the results were INS-1E GSIS act 25, EWS-Fli block -10, miR-122 sensor -15[16.7 µM], HIV Env fusion 14[16.7 µM] and Statin myotox sup 5.
For O=C(NCCCc1ccccc1)c1ccccc1 the results were miR-122 sensor -3.
COC(=O)CCC(=O)Nc1cc(Cl)cc(Cl)c1 was read as INS-1E GSIS act -4, EWS-Fli block -3, PAX8 reporter 70*, miR-122 sensor -3, HIV Env fusion -5 and Statin myotox sup 1.
For C[C@@H](NC(=O)C[C@H]1C[C@H]2c3cc(NS(C)(=O)=O)ccc3O[C@H]2[C@H](CO)O1)c1ccccc1 the results were INS-1E GSIS act 1, EWS-Fli block -4, PAX8 reporter 3, miR-122 sensor -5[16.7 µM], HIV Env fusion 7[16.7 µM] and Statin myotox sup -3.
Screening O=Cc1ccc2ccc3cccnc3c2n1 returned INS-1E GSIS act 14, EWS-Fli block -5, PAX8 reporter 18, miR-122 sensor -5, HIV Env fusion -17 and Statin myotox sup -1.
Screening Cc1ccc(S(=O)(=O)Nc2ccc3c(c2)CC(=O)N([C@@H](C)CO)C[C@@H](C)[C@H](CN(C)Cc2ccc(-c4ccccc4)cc2)O3)cc1 returned EWS-Fli block 28, miR-122 sensor -26[16.7 µM], HIV Env fusion 27[16.7 µM] and Statin myotox sup 103*.
